Screen size: about 85,000 compounds; about 35 (0.04%) were called active.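 Rule for the calls: active = viability drop by adding the cancer drug above about 55%, with treated viability meeting a 40% cutoff (limit read from the data); inactive = the rest, inconclusive results apart.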 The full list was thinned out, with actives kept by preference.
Test: MRP1 drug-resistance reversers in H69AR cells – cell-based, doxorubicin co-treatment, primary screen (AID 602);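 for differential viability (reversal): larger differential means the compound sensitizes cells more to doxorubicin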
Settings: CellTiter-Glo, 72 h, at 10 µM; for differential viability (reversal): stronger effect = higher value
[1] = H69AR cells + 2 uM doxorubicin, measured here: viability with 2 uM doxorubicin, stronger effect = lower value
[2] = H69AR cells, measured here: cytotoxicity without doxorubicin

SMILES | differential viability (reversal) (H69AR cells + 2 uM doxorubicin) | viability [1] [%] | viability [2] [%]
Cc1nc2ccccc2n1C(=O)N1CCOCC1 | -2.57% (inactive) | 85.1 | 82.5
Oc1ccccc1CNc1ncc(Br)cc1Br | -9.74% (inactive) | 83.2 | 73.5
CCOc1nc(NCCN2CCOCC2)nc(Nc2ccc(C)cc2)n1 | 15.7% (inactive) | 76.1 | 91.8
CCCCN1C(=O)/C(=C2/C=CC=CN2C)SC1=S | 1.69% (inactive) | 88.5 | 90.2
Cc1ccc(Nc2nnc(SCc3ccccc3)s2)cc1 | 25.2% (inactive) | 73 | 98.2
COC(CNC(=O)Cn1ncc2ccsc2c1=O)OC | -2.17% (inactive) | 103 | 101
Cc1ccc(NC(=S)NC(NC(=O)Cc2cccc3ccccc23)C(Cl)(Cl)Cl)cc1 (centres undefined) | 0.19% (inactive) | 0.8 | 0.99
Cc1[nH]n(-c2ccc([N+](=O)[O-])cc2)c(=O)c1C=NCCN1CCN(C(=O)c2ccccc2F)CC1 | -1.07% (inactive) | 40.5 | 39.4
Cc1nnc(OCC(=O)NCCC2=CCCCC2)c2ccccc12 | -0.56% (inactive) | 101 | 101
CC(C)NC(=O)CSc1ccccc1C(=O)NCc1ccc2c(c1)OCO2 | 5% (inactive) | 91.7 | 96.7
Cc1nnc(SCC(=O)Nc2ncc3c(n2)CC(C)(C)CC3=O)s1 | 16.1% (inactive) | 79.2 | 95.3
O=C1CSC(c2cccc(F)c2)N1c1ccc(O)cc1 (centres undefined) | 12.3% (inactive) | 88.2 | 101
Cc1nnc(NCCO)c2ccccc12 | 7.47% (inactive) | 82.3 | 89.8
CCC(=O)NC(Nc1cc(C)ccn1)(C(F)(F)F)C(F)(F)F | 7.06% (inactive) | 92 | 99
COCCn1c(=S)[nH]c2cc(C(=O)NCCc3ccc(OC)c(OC)c3)ccc2c1=O | 2.26% (inactive) | 75.8 | 78.1
COc1ccc(C(C#N)N2N=C(C)CC2(C)C)cc1 (centres undefined) | 15.2% (inactive) | 89.1 | 104
Cc1ccc(-n2c(=O)c(C#N)cc3c(=O)n4ccccc4nc32)cc1C | -12.1% (inactive) | 87.2 | 75.1
O=C(NCC1CCC(C(=O)O)CC1)OCc1ccccc1 (centres undefined) | 6.33% (inactive) | 92.2 | 98.5
O=S(=O)(Cc1cc(Sc2ccccc2)nc(-c2ccccc2)n1)c1ccccc1 | -7.14% (inactive) | 91.4 | 84.3
O=C(NCc1cccnc1)Nc1ccccc1F | -0.98% (inactive) | 99.8 | 98.8
O=c1c2ccccc2nc2n1C1(CCCCC1)Cc1ccccc1-2 | -4.43% (inactive) | 88.2 | 83.7
Cc1nnc(NC(=O)CCCOc2ccccc2)s1 | 12.8% (inactive) | 80.9 | 93.7
Cc1ccc(S(=O)(=O)Oc2ccc(/C=N/NC(=O)c3c(Cl)cnn3C)cc2)cc1 | -3.21% (inactive) | 82.4 | 79.2
CCN(CC)CCn1c(=S)[nH]c2ncccc2c1=O | 12.4% (inactive) | 88.8 | 101

SMILES | differential viability (reversal) (H69AR cells + 2 uM doxorubicin) | viability [1] [%] | viability [2] [%]
CC(=O)Nc1ccc(N2C(=O)CCC2=O)cc1C | -10.5% (inactive) | 86.7 | 76.2
CCOC(=O)C1=C(C)NC2=C(C(=O)CC(C)(C)C2)C1c1ccsc1 (centres undefined) | -1.33% (inactive) | 85.8 | 84.5
CC/C(O)=N\S(=O)(=O)c1ccc(N=NN(C)C)cc1 | -1% (inactive) | 86.7 | 85.7
CCNCCC(=O)N1c2ccccc2Sc2ccc(NC(=O)OCC)cc21 | 8.86% (inactive) | 69.7 | 78.6
CSc1ccccc1NC(=O)c1cc(C2CC2)on1 | -6.53% (inactive) | 97.2 | 90.7
COc1ccc(C2CC(=O)n3c(nc4ccccc43)S2)cc1OC (centres undefined) | 4.1% (inactive) | 111 | 115
CCCCNC(=O)OC(C)CNC(=O)OC (centres undefined) | -15% (inactive) | 111 | 95.6
Cc1cc(C(=O)Nc2ccccc2N2CCOCC2)c2ccccc2n1 | -7.84% (inactive) | 75.7 | 67.9
O=C(NCc1ccco1)C1(c2ccc(Cl)cc2)CCCC1 | -5.04% (inactive) | 102 | 96.8
CCCC(C)C(=O)Nc1ccc(NC(C)=O)cc1 (centres undefined) | 22.1% (inactive) | 80.5 | 103
COc1ccccc1C(c1nnnn1C(C)(C)C)N1CCN(Cc2ccccc2)CC1 (centres undefined) | 9.02% (inactive) | 76.2 | 85.2
Cc1ccc(S(=O)(=O)N2CCN(S(=O)(=O)N3CCOCC3)CC2)cc1 | 3.28% (inactive) | 89.8 | 93.1
CC1=CC(C)(C)Nc2ccc(OC(=O)C(Cc3ccccc3)N3C(=O)C4CCCCC4C3=O)cc21 (centres undefined) | 11.8% (inactive) | 68.5 | 80.3
COC(=O)CSc1snnc1-c1ccc(Cl)c(Cl)c1 | 8.05% (inactive) | 89.3 | 97.3
Cc1ccccc1N1CCN(CCCOc2ccc3c(C)cc(=O)oc3c2)CC1 | -14.1% (inactive) | 72.8 | 58.7
COc1cc(OC)nc(NC(=O)CCl)n1 | 4.9% (inactive) | 93.8 | 98.7
CC(=O)c1ccc2c(c1)c1ccccc1n2CC(C)C | -0.04% (inactive) | 73.3 | 73.2
CCc1ccc(CNC(=O)C2CC(=O)N(CCc3ccc(C)cc3)C2)cc1 (centres undefined) | 1.99% (inactive) | 97.6 | 99.5
Cc1cccc2c(=O)n3c(nc12)CCCCC3 | 7.51% (inactive) | 83.8 | 91.3
Cc1cccn2c(=O)c(/C=C(\C#N)S(=O)(=O)c3ccc(Cl)cc3)c(N3CCC(C(N)=O)CC3)nc12 | -6.85% (inactive) | 89 | 82.2
COc1ccc(/C(N)=N/OC(=O)Oc2ccccc2)cc1 | -10.6% (inactive) | 93.2 | 82.6
COc1ccc(-n2c(C)csc2=S)cc1 | -2.75% (inactive) | 89.3 | 86.6
O=C(CCS(=O)(=O)c1cccc2nsnc12)N1CCN(c2ccccc2F)CC1 | 10.9% (inactive) | 80 | 91
CCOc1ccc(Nc2nc(Cc3nnc(SCC(=O)c4ccc(C)cc4)o3)cs2)cc1 | -4.34% (inactive) | 92.9 | 88.6

From PubChem BioAssay AID602 (SRMLSC, 2007)
